Screening data as filed in PubChem.
D1 PAM: human D1 dopamine receptor positive modulation. actives 0.036% (n = 360,000). AID 504651. potentiation, % at 10 µM. P21728. HEK293 TREx D1 cells, calcium flux, dopamine EC20 potentiation; in the data active = potentiation above about 30%; note: 0% is about no effect
D1 ag: human D1 receptor agonism; actives 1% (n = 360,000); P21728; activation, % at 2 µM; HEK293 T-REx D1 cells, calcium flux, agonist mode; in the data active = activation above about 30%; note: 0% is about no effect
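Inducible HEK293 T-REx D1 cells, force-coupled to calcium signalling, were plated at 4000 cells/well with tetracycline and held overnight at 30 C. After no-wash calcium dye loading, compound-evoked calcium rise over 180 s flagged agonists.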
D1 antagonist: blocks dopamine activation of the human D1 receptor. HEK293 TREx D1 cells, calcium flux, dopamine EC80; active compounds read low. activity change, negative = inhibition, % at 10 µM. actives 3.2% (n = 360,000). AID 504652; in the data active = activity change below about -30%; note: % is set by controls: 0 for no effect and ±100 for the full control effect
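Cells carrying a force-coupled, tetracycline-inducible human D1 receptor report calcium flux. Each well gets a 10 s baseline, compound with 180 s monitoring, then an EC80 dopamine stimulus with a second 180 s kinetic read.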
DRD3 agonist: D3 dopamine receptor (human) agonism; P35462; D3R DiscoveRx beta-arrestin cells, luminescence, 90 min; max activation, %; actives 0.58% (n = 410,000); AID 652048; in the data active = max activation above about 30%; note: 0% is about no effect
Target sequence (P35462 whole entry, looked up): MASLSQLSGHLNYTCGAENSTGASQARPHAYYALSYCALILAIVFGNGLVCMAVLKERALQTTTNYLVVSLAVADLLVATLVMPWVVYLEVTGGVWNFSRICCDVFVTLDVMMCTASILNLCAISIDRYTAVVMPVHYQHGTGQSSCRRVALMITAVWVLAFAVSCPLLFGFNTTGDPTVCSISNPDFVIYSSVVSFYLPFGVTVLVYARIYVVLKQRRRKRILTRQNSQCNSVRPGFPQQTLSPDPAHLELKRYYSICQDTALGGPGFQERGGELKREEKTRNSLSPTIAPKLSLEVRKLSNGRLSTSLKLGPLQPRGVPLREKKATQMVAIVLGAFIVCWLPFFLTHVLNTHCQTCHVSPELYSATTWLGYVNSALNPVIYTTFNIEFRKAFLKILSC
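Cells at 1500/well, incubated overnight, then treated with pinned compounds (dopamine as control) for 90 min at 37 degrees C. DiscoveRx reagent added for 30 - 60 minutes at room temperature; luminescence read.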
D3 antag: antagonists of human D3 dopamine receptor; actives 2.5% (n = 360,000); D3R cells, DiscoveRx beta-arrestin luminescence, antagonist mode; active compounds read low; P35462; max response, negative = inhibition, %; in the data active = max response below about -50%; inconclusive = no clear call, values can overlap the other calls; note: % is set by controls: 0 for no effect and ±100 for the full control effect
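Cells expressing the human receptor were seeded at 1500 cells/well, incubated overnight at 37 degrees C in 5% CO2, then exposed to library compounds with dopamine controls for 90 minutes at 37 degrees C before luminescent detection.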
The depositor's hits bear a star; ? = inconclusive; · = not tested or not shown; ! = not confirmed by another sample. Compounds with a hit are over-represented: about 6.1% of the library has one in this group of screens.

SMILES	D1 PAM	D1 ag	D1 antagonist	DRD3 agonist	D3 antag
COC(=O)c1sc(NC(=O)COc2ccc(C)cc2)nc1C	0	-1	-8	-4	21
Cc1ccc(-n2nc3c(=O)n(C(C)C(=O)NCc4ccco4)nc(C)c3c2C)cc1 (centres undefined)	-4	0	-35*!	-3	-2
CCNC(=S)Nc1cc(OCC)c(NC(=O)c2cccs2)cc1OCC	1	4	4	-7	5
CCOc1ccccc1C(=O)NCCCN1CCN(CCCNC(=O)c2ccccc2OCC)CC1	0	0	-3	-3	-53*
Cc1ccc(NC(=O)C(=O)NCc2ccc(/C=C(/C#N)C(=O)NCc3cccnc3)o2)cc1	-11	13	-29	9	?
CCOC(=O)C1CCN(C(=O)CN2C(=O)c3ccccc3S2(=O)=O)CC1	-2	4	1	-6	-15
COc1ccccc1N1CCN(C(=O)c2cc3c(s2)CCC3)CC1	1	1	3	-13	-7
CC(C)CN1CCN=C1Nc1ccccc1	-6	1	0	-2	-14
CC(=O)COc1cc2c(-c3cc4ccccc4o3)cc(=O)oc2cc1C	11	3	-14	6	25
O=C(OCC(=O)N1CCN(C(=O)c2ccco2)CC1)c1ccc(S(=O)(=O)N2CCCCC2)cc1	-16	6	-57*	1	36
CCOc1ccccc1C(=O)Nc1cc2c(cc1N1CCCCC1)n(C)c(=O)n2C	-2	1	2	0	·
O=C(Nc1nnc(C2CC2)s1)c1cncc(Br)c1	·	·	·	-2	-8
CC1(CCc2ccc3c(c2)OCO3)NCCc2c1[nH]c1ccccc21 (centres undefined)	-5	128*	-38*	-17	-24
COc1ccccc1N1CCN(C(=O)c2ccc(CN3CCc4ccccc4C3)cc2)CC1	-3	0	8	-5	-67*
CCN1CCN(c2ncc3c(n2)CCN(Cc2ccc(C)s2)C3)CC1	-1	0	-32*	-12	·
CCOC(=O)C1CSC(CC(=O)Nc2ccc(Cl)c(Cl)c2)C(=O)N1 (centres undefined)	-9	20	-32*	0	-20
OCCNC(=S)NCCc1ccccc1	4	1	31	-10	-1
CCOC(=O)c1c(C)oc2ncnc(N3CCN(c4ccccc4)CC3)c12	1	-1	-45*	2	·
CS(=O)(=O)Nc1cccc(NC(=O)C2Cc3c(-c4cccc(F)c4)ccnc3O2)c1 (centres undefined)	·	·	·	-13	-4
COc1ccc(CNc2ncc(-c3ccccc3)n2C)c2ccccc12	-8	10	-5	-8	-9
O=C1C(=C(O)c2ccccc2)C(=O)c2ccccc21	2	2	7	-11	?
Cc1ccc(C(=O)c2oc3ccccc3c2NC(=O)COc2ccc(C(C)C)cc2)cc1	-4	1	-14	0	·
O=C(Nc1ccccc1)Nc1ccc2c(c1)CCC2	-1	13	-13	-5	-17
COCCn1c(COc2ccc(C)cc2)nc2ccccc21	0	3	-23	3	?
Cc1cc(C)c2c(CC(=O)N(Cc3ccc(Cl)cc3)Cc3ccco3)coc2c1	2	38*	16	-14	·
SMILES	D1 PAM	D1 ag	D1 antagonist	DRD3 agonist	D3 antag
O=c1[nH]cnc2c1c(-c1ccccc1)cn2-c1ccc(Br)cc1	-16	0	-45*	-3	?
O=C(CNCC1CCCCC1)Nc1ccc(OC(F)(F)F)cc1	-3	93*	-42*	-15	-9
CCOC(=O)c1sc(Nc2nc3ccc(OC)cc3s2)cc1C	-4	4	-36*	3	15
CCc1ccc(NC(=O)CSc2nccn2-c2cccc(C)c2C)cc1	-3	5	-19	-3	·
C=CCn1cc(/C=C/c2cc[n+](C)cc2)c2ccccc21	-5	38*	1	-2	-10
O=C(Nc1cc([N+](=O)[O-])c2[nH]c(=O)c3ccccc3c2c1)C(F)(F)F	·	·	·	-2	-12
CCOC(=O)c1c(-c2ccccc2)csc1NC(=O)/C(C#N)=C/c1ccc(OC)c(OC)c1	-4	9	1	-5	0
CC(C)C[C@H]1CNC(=S)N1CC1CCN(CCCCc2ccccc2)CC1	·	·	·	-45	-91*
Cc1cc2c(cc1C)N[C@]1(C[C@H]3CCCC(=O)N4CC[C@@H](C1)[C@@H]34)C(=NC(C)(C)CC(C)(C)C)N2	·	·	·	-25	5
COc1cccc(C(C(=O)NC2CCCC2)N2CCN(c3cc(C)nc4ccccc34)CC2)c1OC (centres undefined)	·	·	·	-7	-21
S=c1[nH]nc(-c2ccc(Br)o2)n1Cc1ccccc1	-1	1	4	-37	-82*
CN(Cc1ccco1)c1ncnc2ccc(-c3ccccc3Cl)cc12	-10	18	-40*!	·	·
CC(=O)Nc1ccc(Sc2ccccc2C(=O)Nc2ccc(F)cc2)cn1	2	46*	-8	7	6
O=C1C2C3C=CC(CC3)C2C(=O)N1/N=C/c1ccccc1O (centres undefined)	-7	5	8	2	-65*
c1ccc(COCCN2CCN(CCOCc3ccccc3)CC2)cc1	-1	-1	-15	5	-69*
Cc1cc2nc(-c3ccc(SCc4ccc(C#N)cc4)nc3)[nH]c2cc1C	-11	-1	-43*	-9	-18
CN(c1cccc(NC(=O)c2ccc(Cl)c(S(=O)(=O)Nc3ccccc3)c2)c1)S(C)(=O)=O	4	5	-42*	52*	53
CCN(CC1COc2ccccc2O1)C(=O)CN1C(=O)NC(C)(c2ccccc2)C1=O (centres undefined)	-1	5	3	55*	-13
CN(C)C(CNC(=O)c1ccc(NC(=O)c2cccs2)cc1)c1ccccc1 (centres undefined)	-4	2	-21	-6	-11
COc1ccc2c(Cl)c(C(=O)N/N=C/c3ccc4c(c3)OCO4)sc2c1	-7	3	13	3	6
CCn1c(C)c(C)c2cc(C(=O)NCc3ccc(F)cc3)ccc21	-4	34*	16	-17	·
Cn1nc(C(F)(F)F)c2cc(C(=O)Nc3ccc(F)cc3)sc21	-5	4	2	-2	-7
COCCn1c(-c2ccc(OC)cc2)cnc1SCC(=O)Nc1cc(C)on1	-9	9	-13	-8	-70*
CN(C)N=Nc1nc2c(c(=O)n(C)c(=O)n2C)n1CC1CO1 (centres undefined)	5	2	-11	-2	-17
COC(=O)C/C=C/N(Cc1ccccc1OC)S(=O)(=O)CCl	·	·	·	0	14
COc1ccc(C(=O)O)cc1S(N)(=O)=O	0	6	17	-12	-60*
